From PubChem BioAssay (Tox21) come the findings set out here.

Results filed as inconclusive are left out. Entries that show only a call come without a potency. Activity calls are given as the source filed them. Calls come from the whole dose curve.
Potency is the fitted concentration of half-maximal effect.

Chain of Thyrotropin receptor (Homo sapiens) (P16473 whole entry, looked up): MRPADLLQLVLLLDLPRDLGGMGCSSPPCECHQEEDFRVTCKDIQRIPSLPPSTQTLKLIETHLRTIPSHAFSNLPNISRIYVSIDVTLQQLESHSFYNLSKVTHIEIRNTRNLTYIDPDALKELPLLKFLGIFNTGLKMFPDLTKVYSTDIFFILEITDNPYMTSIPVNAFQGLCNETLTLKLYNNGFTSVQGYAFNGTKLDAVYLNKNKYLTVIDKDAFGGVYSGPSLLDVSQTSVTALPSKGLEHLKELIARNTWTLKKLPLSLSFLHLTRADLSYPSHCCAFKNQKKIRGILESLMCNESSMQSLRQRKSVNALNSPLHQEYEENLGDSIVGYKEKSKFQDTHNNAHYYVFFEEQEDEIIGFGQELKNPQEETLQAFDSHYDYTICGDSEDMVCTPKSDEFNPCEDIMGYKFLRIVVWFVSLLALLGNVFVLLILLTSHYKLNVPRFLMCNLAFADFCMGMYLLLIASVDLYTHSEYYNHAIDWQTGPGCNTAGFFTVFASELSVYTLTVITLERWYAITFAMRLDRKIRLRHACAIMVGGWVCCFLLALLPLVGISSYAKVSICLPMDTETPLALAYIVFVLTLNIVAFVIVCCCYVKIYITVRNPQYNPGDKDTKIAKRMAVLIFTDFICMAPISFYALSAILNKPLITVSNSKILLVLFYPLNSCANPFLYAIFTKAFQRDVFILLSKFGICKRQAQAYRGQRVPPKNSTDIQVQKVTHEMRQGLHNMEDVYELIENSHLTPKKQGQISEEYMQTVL

This assay addresses Thyrotropin receptor (Homo sapiens) (UniProt P16473). The experiment in a line: qHTS assay to identify small molecule agonists of the thyroid stimulating hormone receptor (TSHR) signaling pathway (AID 1224843). Note: nearly all actives have a fitted effect of over 45% in size. To be noted: TSHR-HEK293 cells, cAMP HTRF, agonist mode, 30 min; series mostly up to 92.4 µM. The source says:
National Center for Advancing Translational Sciences [NCATS]
NIH Chemical Genomics Center [NCGC]
U.S. Environmental Protection Agency [EPA]
National Institutes of Environmental Health Sciences [NIEHS]
National Toxicology Program [NTP]
U.S. Food and Drug Administration [FDA]
TSHR is the receptor for thyrotropin (thyroid stimulating hormone or TSH), a member of the glycoprotein hormone family. TSH is released by the anterior pituitary gland and is the main regulator of thyroid gland growth and development. Upon binding circulating thyrotropin, a G-protein signal cascade activates adenylyl cyclase and […] cAMP concentration is increased. cAMP is a key second messenger involved extensively in cellular signal transduction pathways associated with the majority of G-protein coupled receptors (GPCRs). The activation of these GPCRs by neurotransmitters, lipids, nucleotides, peptides and hormones results in the activation or the inhibition of plasma membrane-bound adenylate cyclase through heterotrimeric G-proteins. A cell-based TSHR assay was used to screen the Tox21 10K library for compounds that can modulate TSHR in agonist mode.
Tox21 Assay Protocol Summary:
TSHR-Hek293 cells were dispensed at 800 cells/4uL/well in 1536-well white plates using a Multidrop dispenser. […] The plates were incubated at room temperature for 30 min. 2.5 ul/well of cAMP-d2 and 2.5ul/well of anti-cAMP-cryptate was added respectively into the assay plates using a Flying Reagent Dispenser. After 1 hr incubation at room temperature, the fluorescence intensity in the plates was measured using an Envision plate reader. Each test compound was measured at 15 concentrations and in triplicates.
(In qHTS, concentration-response curves come from the screen itself.)
On to `CCOP(=O)(N=C1SCCS1)OCC`, for which the Potency entry was “inactive”.

With `Fc1cc(Br)ccc1CBr`, the Potency result was “inactive”.

In the case of `CC(C)NCC(O)c1ccc(N)c(C#N)c1` (stereo not given), the Potency is 0.0021 µM (active).

As to `COc1ccc2c(c1OC)CN1CCc3cc4c(cc3C1C2)OCO4` (stereo not given), the Potency result is “inactive”.

`CC(C(O)c1ccccc1)N(C)C/C=C/c1ccccc1` (stereo not given): the Potency entry was “inactive”.

For `C[N+](C)=CCl`, the Potency result was “inactive”.

As for `COc1ccc(C(=O)N2CCCC2=O)cc1`, the Potency entry was “inactive”.

`BrCCCCCCBr`: the Potency result was “inactive”.

As to `CCN(CC)CCOC(=O)C(C)(c1ccccc1)c1ccccc1`, the Potency entry was “inactive”.

As to `NC(=O)c1cc([N+](=O)[O-])cc([N+](=O)[O-])c1`, the Potency result was “inactive”.

Take `O=C1OC(CCN2CCCCC2)OC1(c1ccccc1)c1ccccc1` (stereo not given): the Potency result is “inactive”.

In the case of `O=C(Nc1ccccc1)N(Cc1ccc(Cl)cc1)C1CCCC1`, the Potency was 48.6 µM (active).

Regarding `O=[N+]([O-])c1cccc(O)c1`, the Potency entry is “inactive”.

As to `OCCSCSCCO`, the Potency result is “inactive”.

On to `Cc1cnc[nH]1`, for which the Potency result was “inactive”.

For `O=[N+]([O-])c1ccc(CBr)cc1`, the Potency entry was “inactive”.

For the molecule `Cc1cc(C)c(C(=O)P(=O)(C(=O)c2c(C)cc(C)cc2C)c2ccccc2)c(C)c1`, the Potency result is “inactive”.

With `OC(c1ccccc1)(c1ccccc1)C1CCNCC1`, the Potency result is “inactive”.

As for `O=C(NCO)NCO`, the Potency entry was “inactive”.

On to `CC(CC(C#N)(c1ccccc1)c1ccccc1)N(C)C` (stereo not given), for which the Potency entry was “inactive”.

`O=C(N[C@H]1CN2CCC1CC2)c1cc2ccoc2cn1`: the Potency entry is “inactive”.

Take `OCCBr`: the Potency result is “inactive”.

Turning to `CN1C(=S)CN=C(c2ccccc2)c2cc(Cl)ccc21`, the Potency result is “inactive”.

As to `CC(C)CC#N`, the Potency result is “inactive”.

`N#CCNCC#N`: the Potency result was “inactive”.

`CCCCC(=O)Cl`: the Potency result is “inactive”.

For `COC(=O)c1c(C(F)F)nc(C(F)(F)F)c(C2=NCCS2)c1CC(C)C`, the Potency result is “inactive”.

As for `c1ccc(N2CCNCC2)cc1`, the Potency entry was “inactive”.

As to `CSc1nc(N=[N+]=[N-])nc(NC(C)C)n1`, the Potency entry is “inactive”.

On to `CC1CCCCC1NC(=O)Nc1ccccc1` (stereo not given), for which the Potency result was “inactive”.

Regarding `CCCCOC(=O)c1ccccc1C(=O)O`, the Potency entry is “inactive”.

On to `N#CC(O)c1ccccc1` (stereo not given), for which the Potency result is “inactive”.

Take `CCCSC(=O)Cl`: the Potency entry was “inactive”.

`CCCCc1c(C)nc(NCC)[nH]c1=O`: the Potency entry was “inactive”.

Consider `C1CCC(C2CCCCC2)CC1`, for which the Potency entry was “inactive”.

Regarding `CC(=O)CCc1ccc2c(c1)OCO2`, the Potency result is “inactive”.

Regarding `c1coc(-c2nc3ccccc3[nH]2)c1`, the Potency entry was “inactive”.

Turning to `C=C(C)[C@@H]1CC=C(C=O)CC1`, the Potency entry is “inactive”.

As to `COc1cc(OC)nc(NC(=O)NS(=O)(=O)c2ncccc2OCC(F)(F)F)n1`, the Potency result was “inactive”.

Regarding `CCC(Cl)[N+](=O)[O-]` (stereo not given), the Potency result was “inactive”.
